Bioassay records from PubChem.
A selection: hits, their analogues and other compounds. The true share with any hit is near 2.4%.
D2 PAM-1: potentiates the human D2 dopamine receptor allosterically. AID 624464. P14416. potentiation, % (test concentration not listed). hit rate 0.23% among 360,000. DiscoveRx D2 beta-arrestin cells, luminescence, 90 min; 100% = 57 uM dopamine signal; in the data active = potentiation above about 50%; inconclusive = mostly about 30% to 49%
Target sequence (P14416 whole entry, looked up): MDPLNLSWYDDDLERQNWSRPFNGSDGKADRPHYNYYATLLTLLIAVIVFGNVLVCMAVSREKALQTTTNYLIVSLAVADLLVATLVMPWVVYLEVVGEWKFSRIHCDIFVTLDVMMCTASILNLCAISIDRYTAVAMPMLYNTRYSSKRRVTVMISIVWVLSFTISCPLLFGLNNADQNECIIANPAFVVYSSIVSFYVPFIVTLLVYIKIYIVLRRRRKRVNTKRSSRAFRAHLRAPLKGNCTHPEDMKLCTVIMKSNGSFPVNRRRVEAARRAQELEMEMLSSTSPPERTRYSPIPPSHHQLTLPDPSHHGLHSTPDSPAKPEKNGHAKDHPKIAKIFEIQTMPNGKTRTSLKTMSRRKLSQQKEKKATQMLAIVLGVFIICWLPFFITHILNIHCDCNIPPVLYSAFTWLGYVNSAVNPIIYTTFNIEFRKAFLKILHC
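PathHunter beta-arrestin assay in DiscoveRx D2 cells. Compounds were added with an EC20 of dopamine (50 nM final) for 90 min at 37 deg C. Luminescence was read 1 h after detection reagent, with 57 uM dopamine as the EC100 control.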
D2 ag-1: D2 dopamine receptor (human) agonism; P14416; HEK293 T-REx D2 cells, calcium flux agonist mode; activation, % at 2 µM; hit rate 0.53% among 340,000; AID 485358;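 active = activation over 3 SD above normal in the single-dose calcium agonist read, cut at about 30% in these data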; also: 0% is about no effect
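Calcium-flux readout, 1 cycle/sec over 180 s following compound pin transfer, in inducible HEK293 Trex D2 cells (force-coupled); dopamine controls included. Positive calcium responses during this window marked compounds as potential agonists.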
D2 antag: antagonists of human D2 dopamine receptor. HEK293 TREx D2 cells, calcium flux, dopamine EC80. inhibition, % at 10 µM. AID 485344. hit rate 2% among 340,000; in the data active = inhibition above about 30%; inactive = below that, where a call was filed; also: 0% is about no effect
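Read-out: kinetic calcium fluorescence (1 cycle/s) in inducible HEK293 T-REx D2 cells after an EC80 dopamine addition that followed 180 s compound preincubation. Loss of the dopamine response indicates antagonism.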
D2 ag-2: human D2 receptor agonism in beta-arrestin assay; hit rate 0.084% among 360,000; activation, % (no concentration beside the values); DiscoveRx PathHunter D2 beta-arrestin, luminescence, 90 min; 100% = 57 uM dopamine signal; AID 624465; in the data active = activation above about 40%; inconclusive = between about 15% and that limit
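DiscoveRx PathHunter D2 beta-arrestin cells (2,100/well) attached overnight, then compound-stimulated 90 min at 37 C in HBSS/10 mM HEPES/0.1% Tween-20 buffer; beta-galactosidase complementation read by luminescence after 1 h at ambient temperature. Dopamine 57 uM final (EC100) as control.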
D2 PAM-2: positively modulates the human D2 dopamine receptor allosterically; potentiation, % at 10 µM; HEK293 T-REx D2, calcium flux, EC20 dopamine potentiation; hit rate 0.34% among 340,000; AID 485347; P14416;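 active = potentiation over 3 SD above the plate norm, cut at about 30% in these data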; also: 0% is about no effect
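Tetracycline-induced HEK293 T-REx cells force-coupled to calcium signalling expressed D2; compounds were pin-added after a 10 s baseline, read kinetically 180 s, then an EC20 dopamine challenge followed with a further 180 s calcium read.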
* hit, by the source's call; ! = not confirmed by another sample.

How did CCOc1cc(C(=O)O/N=C(\N)c2ccccn2)cc(OCC)c1OCC do in these assays?
D2 PAM-1: 72*; D2 ag-1: 1; D2 antag: 1; D2 ag-2: inconclusive; D2 PAM-2: 12

How did O=C(NCCc1ccc(Cl)cc1)c1ccc2c(c1)N(Cc1cccc(Cl)c1)C(=O)c1ccccc1S2(=O)=O do in these assays?
D2 PAM-2: -6

What do the screens show for `CCC1(c2ccc(Cl)cc2)NC(=O)N(CC(=O)NCc2ccc(F)cc2)C1=O` (configuration not stated)?
D2 PAM-1: -5; D2 ag-1: 0; D2 antag: -15; D2 ag-2: 2; D2 PAM-2: 3

What do the screens show for `Cc1onc(C(=O)N2CCN(c3ccccc3F)CC2)c1-c1ccccc1Cl`?
D2 PAM-1: -34; D2 ag-1: -1; D2 antag: -7; D2 ag-2: 0; D2 PAM-2: 34*

What do the screens show for `CC(=O)c1ccc(S(=O)(=O)NCCC(=O)OCC(=O)NCCc2ccccc2)cc1`?
D2 PAM-1: -4; D2 ag-1: 0; D2 antag: -7; D2 ag-2: -3; D2 PAM-2: -7

How did CCOc1ccccc1N1CCN(C/C=C/c2ccc(N(C)C)cc2)CC1 do in these assays?
D2 PAM-1: -34; D2 ag-1: 0; D2 antag: 79*; D2 ag-2: 0; D2 PAM-2: -21

Results for CCOC(=O)C1CCN(Cc2ccc(F)c(F)c2)CC1 ?
D2 PAM-1: -15; D2 ag-1: 7; D2 antag: 6; D2 ag-2: 0; D2 PAM-2: -9

How did Cc1cc(Cl)ccc1OC(C)C(=O)NCCc1ccc2c(c1)OCCO2 (configuration not stated) do in these assays?
D2 PAM-1: -5; D2 ag-1: 1; D2 antag: 64*; D2 ag-2: -3; D2 PAM-2: -7

How did c1ccc(CNc2nc3ccccc3n3cnnc23)nc1 do in these assays?
D2 PAM-1: -2; D2 ag-1: 1; D2 antag: 20; D2 ag-2: -1; D2 PAM-2: 0

Results for CCCCCn1c(-c2ccc(OC)c(OC)c2)nc2ccccc21 ?
D2 ag-1: -1; D2 PAM-2: 11

Results for Cc1ccc(C(=O)c2cn(CC(=O)Nc3ccc4c(c3)OCCO4)c3nc(C)ccc3c2=O)cc1 ?
D2 ag-1: -1; D2 PAM-2: 0

How did Cc1ccc(NC(=O)COc2ccc(-n3cnnn3)cc2)cc1C do in these assays?
D2 PAM-1: -10; D2 ag-1: 0; D2 antag: 42*; D2 ag-2: 2; D2 PAM-2: 19

Results for Nc1nc(SCC(=O)Nc2ccc(Cl)cc2)[nH]c(=O)c1-c1ccccc1 ?
D2 PAM-1: -29; D2 ag-1: -1; D2 antag: 36*; D2 ag-2: -2; D2 PAM-2: -22

How did COc1cc(C(=O)O/N=C2\C=CC(=O)C(C)=C2)cc(OC)c1OC do in these assays?
D2 PAM-1: 28; D2 ag-1: 1; D2 antag: -1; D2 ag-2: 13; D2 PAM-2: -4

What do the screens show for `CNc1ccc2c3c(cccc13)C(=O)N(C)C2=O`?
D2 PAM-1: 18; D2 ag-1: 128*; D2 antag: 72*; D2 ag-2: 5; D2 PAM-2: -17

What do the screens show for `O=C1CC(c2nc3ccccc3[nH]2)CN1c1cccc(C(F)(F)F)c1` (configuration not stated)?
D2 PAM-1: -8; D2 ag-1: 1; D2 antag: 33*; D2 ag-2: -1; D2 PAM-2: -5

Results for COC(=O)c1ccccc1NC(=O)N1CCN(C/C=C/c2ccccc2)CC1 ?
D2 PAM-1: -11; D2 ag-1: 0; D2 antag: 35*; D2 ag-2: 2; D2 PAM-2: -7

What do the screens show for `ClCc1csc(-c2ccc(Cl)cc2)n1`?
D2 PAM-1: -10; D2 ag-1: 0; D2 antag: 29; D2 ag-2: -7; D2 PAM-2: -12

Results for CCN(CC)S(=O)(=O)c1ccc(C)c(NC(=O)CN(C)C)c1 ?
D2 PAM-1: -15; D2 ag-1: 0; D2 antag: 5; D2 ag-2: 0; D2 PAM-2: 1

How did Cc1ccc(-c2cc(C(=O)O)c3cc(Br)ccc3n2)s1 do in these assays?
D2 PAM-1: 22; D2 ag-1: -1; D2 antag: 31*!; D2 ag-2: -2; D2 PAM-2: -10

Results for CC(=O)c1ccc(NS(=O)(=O)c2cc(-c3cc(C)no3)ccc2C)cc1 ?
D2 ag-1: 0; D2 PAM-2: -2

What do the screens show for `COc1cccc(NC(=O)Cn2nnc(-c3nc(-c4ccccc4)no3)c2N)c1`?
D2 ag-1: 0; D2 PAM-2: 5

What do the screens show for `Cc1ccc(Nc2nc3ccccc3nc2Nc2c(C)n(C)n(-c3ccccc3)c2=O)cc1`?
D2 PAM-1: -4; D2 ag-1: 1; D2 antag: -2; D2 ag-2: -2; D2 PAM-2: -10

Results for Cn1c(=O)[nH]c(=O)c2c1nc(N1CCOCC1)n2CCN1CCOCC1 ?
D2 PAM-1: -3; D2 ag-1: 1; D2 antag: -6; D2 ag-2: -4; D2 PAM-2: 3

Results for Cc1cc(Cl)c2oc(C(=O)N(C)C3CCOC3)c(C)c2c1 (configuration not stated) ?
D2 PAM-1: -14; D2 ag-1: 0; D2 antag: -7; D2 ag-2: -2; D2 PAM-2: 88*

Results for CC1(C)S[C@@H]2[C@H](NC(=O)Cc3ccccc3)C(=O)N2[C@H]1C(=O)O ?
D2 PAM-1: -12; D2 ag-1: 1; D2 antag: 33*!; D2 ag-2: -3; D2 PAM-2: 6

How did COc1ccc(CN2CCC(C(N)=O)CC2)cc1OCc1ccccc1 do in these assays?
D2 PAM-1: 0; D2 ag-1: 0; D2 antag: -2; D2 ag-2: -4; D2 PAM-2: -4

How did CCOc1cc(/C=N/NC(=O)c2ccc(N(C)S(=O)(=O)c3ccccc3)cc2)ccc1OC do in these assays?
D2 PAM-1: -3; D2 ag-1: 1; D2 antag: 31*; D2 ag-2: -1; D2 PAM-2: -4

How did COC(=O)CNC(=O)CSc1nc2c(sc(=S)n2-c2ccccc2)c(=O)[nH]1 do in these assays?
D2 PAM-1: -5; D2 ag-1: 1; D2 antag: 44*; D2 ag-2: 4; D2 PAM-2: -15

How did C/C(=N\NC(=O)COc1ccccc1)c1ccc(O)cc1 do in these assays?
D2 PAM-1: -17; D2 ag-1: -2; D2 antag: -18; D2 ag-2: -3; D2 PAM-2: -8

What do the screens show for `Cc1ccc(NC(=O)CS(=O)CC(=O)N(C2CCCC2)C(C)C(=O)NC2CCCCC2)cc1` (configuration not stated)?
D2 PAM-1: -27; D2 ag-1: 0; D2 antag: 2; D2 ag-2: -1; D2 PAM-2: 49*

Results for CCc1nnc2n1N=C(c1ccc(OC)cc1)CS2 ?
D2 PAM-1: -7; D2 ag-1: 0; D2 antag: 34*; D2 ag-2: -3; D2 PAM-2: 4
